Experimental data taken from doi:10.1101/2025.02.07.636106.

Assays:
[1] = target: Histone H2B type 1-M (UniProt Q99879); test: cross-link between two proteins; cross-linking mass spectrometry
[2] = target: Histone deacetylase 1 (UniProt Q13547); test: as above
[3] = target: Histone-lysine N-methyltransferase 2A (UniProt Q03164); test: as above
[4] = target: Histone-lysine N-methyltransferase, H3 lysine-36 specific (UniProt Q96L73); test: as above
[5] = target: Keratin, type I cytoskeletal 10 (UniProt P13645); test: as above
[6] = target: KxDL motif-containing protein 1 (UniProt Q9BQD3); test: as above
[7] = target: Lymphatic vessel endothelial hyaluronic acid receptor 1 (UniProt Q9Y5Y7); test: as above
[8] = target: Melanoma inhibitory activity protein 2 (UniProt Q96PC5); test: as above
[9] = target: Zinc finger protein DPF3 (UniProt Q92784); test: as above
[10] = target: Metastasis-associated protein MTA3 (UniProt Q9BTC8); test: as above
[11] = target: Methyl-CpG-binding domain protein 2 (UniProt Q9UBB5); test: as above
[12] = target: Protein DOP1B (UniProt Q9Y3R5); test: as above
[13] = target: Transcriptional repressor p66-alpha (UniProt Q86YP4); test: as above
[14] = target: Transcriptional repressor p66-beta (UniProt Q8WXI9); test: as above
[15] = target: Tyrosine-protein phosphatase non-receptor type 14 (UniProt Q15678); test: as above
[16] = target: Histone deacetylase 1 (UniProt Q13547); test: cross-link between two proteins; affinity purification or IP with mass spectrometry; cross-linking mass spectrometry
[17] = target: Paired amphipathic helix protein Sin3a (UniProt Q96ST3); test: cross-link between two proteins; cross-linking mass spectrometry
[18] = target: Pre-mRNA-splicing factor CWC25 homolog (UniProt Q9NXE8); test: as above
[19] = target: Guanine nucleotide-binding protein G(i) subunit alpha-3 (UniProt P08754); test: co-fractionation; co-fractionation; cross-linking mass spectrometry
[20] = target: Heat shock-related 70 kDa protein 2 (UniProt P54652); test: as above
[21] = target: Tubulin alpha-3E chain (UniProt Q6PEY2); test: as above
[22] = target: AP-2 complex subunit mu (UniProt Q96CW1); test: cross-link between two proteins; co-fractionation; cross-linking mass spectrometry
[23] = target: Proteasome subunit alpha type-5 (UniProt P28066); test: as above
[24] = target: Proteasome subunit beta type-4 (UniProt P28070); test: as above
[25] = target: Proteasome subunit beta type-7 (UniProt Q99436); test: as above
[26] = target: Dolichyl-diphosphooligosaccharide--protein glycosyltransferase 48 kDa subunit (UniProt P39656); test: cross-link between two proteins; affinity purification or IP with mass spectrometry; cross-linking mass spectrometry
[27] = target: 14-3-3 protein epsilon (UniProt P62258); test: cross-linking mass spectrometry
[28] = target: Calcineurin B homologous protein 1 (UniProt Q99653); test: cross-linking mass spectrometry
[29] = target: Charged multivesicular body protein 1a (UniProt Q9HD42); test: cross-linking mass spectrometry
[30] = target: Charged multivesicular body protein 3 (UniProt Q9Y3E7); test: cross-linking mass spectrometry
[31] = target: Charged multivesicular body protein 1b (UniProt Q7LBR1); test: cross-linking mass spectrometry
[32] = target: Charged multivesicular body protein 4b (UniProt Q9H444); test: cross-linking mass spectrometry
[33] = target: Endoplasmic reticulum resident protein 44 (UniProt Q9BS26); test: cross-linking mass spectrometry
[34] = target: Integrin beta-5 (UniProt P18084); test: cross-linking mass spectrometry
[35] = target: Laminin subunit gamma-1 (UniProt P11047); test: cross-linking mass spectrometry
[36] = target: Splicing factor 3A subunit 1 (UniProt Q15459); test: cross-linking mass spectrometry
[37] = target: Splicing factor 3B subunit 2 (UniProt Q13435); test: cross-linking mass spectrometry
[38] = target: Splicing factor 3B subunit 5 (UniProt Q9BWJ5); test: cross-linking mass spectrometry
[39] = target: Splicing factor 45 (UniProt Q96I25); test: cross-linking mass spectrometry
[40] = target: Syntaxin-8 (UniProt Q9UNK0); test: cross-linking mass spectrometry
[41] = target: U1 small nuclear ribonucleoprotein A (UniProt P09012); test: cross-linking mass spectrometry
[42] = target: Vacuolar protein sorting-associated protein 16 homolog (UniProt Q9H269); test: cross-linking mass spectrometry
[43] = target: Vacuolar protein sorting-associated protein 45 (UniProt Q9NRW7); test: cross-linking mass spectrometry
[44] = target: Vesicle transport through interaction with t-SNAREs homolog 1A (UniProt Q96AJ9); test: cross-linking mass spectrometry
[45] = target: Metastasis-associated protein MTA2 (UniProt O94776); test: cross-link between two proteins; cross-linking mass spectrometry
[46] = target: Methyl-CpG-binding domain protein 3 (UniProt O95983); test: as above
[47] = target: Plexin-A1 (UniProt Q9UIW2); test: as above
[48] = target: Polyadenylate-binding protein 3 (UniProt Q9H361); test: as above
[49] = target: Probable serine carboxypeptidase CPVL (UniProt Q9H3G5); test: as above
[50] = target: Proteasome subunit beta type-3 (UniProt P49720); test: as above
[51] = target: Putative elongation factor 1-alpha-like 3 (UniProt Q5VTE0); test: as above
[52] = target: Putative heat shock protein HSP 90-alpha A4 (UniProt Q58FG1); test: as above
[53] = target: RNA-binding protein Raly (UniProt Q9UKM9); test: as above
[54] = target: SIR2 antiphage-like protein 2 (UniProt Q9NWS6); test: as above
[55] = target: Serine palmitoyltransferase 2 (UniProt O15270); test: as above
[56] = target: Serine/threonine-protein kinase MARK2 (UniProt Q7KZI7); test: as above
[57] = target: Splicing factor 3B subunit 2 (UniProt Q13435); test: as above
[58] = target: Structural maintenance of chromosomes protein 3 (UniProt Q9UQE7); test: as above
[59] = target: Succinate dehydrogenase [ubiquinone] flavoprotein subunit, mitochondrial (UniProt P31040); test: as above
[60] = target: THO complex subunit 2 (UniProt Q8NI27); test: as above
[61] = target: THO complex subunit 3 (UniProt Q96J01); test: as above
[62] = target: Transforming protein RhoA (UniProt P61586); test: as above
[63] = target: V-type proton ATPase subunit D (UniProt Q9Y5K8); test: as above
Chain of V-type proton ATPase subunit D (Q9Y5K8 whole entry): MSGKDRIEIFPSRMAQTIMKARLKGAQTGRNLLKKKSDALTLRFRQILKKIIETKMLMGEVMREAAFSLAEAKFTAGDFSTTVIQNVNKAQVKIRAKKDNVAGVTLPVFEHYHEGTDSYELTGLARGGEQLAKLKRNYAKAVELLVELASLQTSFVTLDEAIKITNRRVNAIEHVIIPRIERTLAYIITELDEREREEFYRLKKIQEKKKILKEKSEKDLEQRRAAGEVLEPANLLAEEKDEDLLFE

Chain of Histone deacetylase 1 (Q13547 whole entry): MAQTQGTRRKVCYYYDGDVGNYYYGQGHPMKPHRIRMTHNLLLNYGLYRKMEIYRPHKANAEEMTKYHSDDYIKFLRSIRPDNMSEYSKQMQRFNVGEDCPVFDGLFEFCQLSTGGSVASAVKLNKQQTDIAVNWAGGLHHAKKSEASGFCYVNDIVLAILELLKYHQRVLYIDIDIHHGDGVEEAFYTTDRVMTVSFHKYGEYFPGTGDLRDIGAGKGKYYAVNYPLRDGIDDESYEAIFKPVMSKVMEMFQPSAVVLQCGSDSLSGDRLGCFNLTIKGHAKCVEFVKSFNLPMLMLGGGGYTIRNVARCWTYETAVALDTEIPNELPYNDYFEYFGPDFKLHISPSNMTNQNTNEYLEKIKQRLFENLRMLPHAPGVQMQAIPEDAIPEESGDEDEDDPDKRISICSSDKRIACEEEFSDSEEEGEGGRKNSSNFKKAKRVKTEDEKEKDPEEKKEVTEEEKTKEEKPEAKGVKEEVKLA
Chain of Vesicle transport through interaction with t-SNAREs homolog 1A (Q96AJ9 whole entry): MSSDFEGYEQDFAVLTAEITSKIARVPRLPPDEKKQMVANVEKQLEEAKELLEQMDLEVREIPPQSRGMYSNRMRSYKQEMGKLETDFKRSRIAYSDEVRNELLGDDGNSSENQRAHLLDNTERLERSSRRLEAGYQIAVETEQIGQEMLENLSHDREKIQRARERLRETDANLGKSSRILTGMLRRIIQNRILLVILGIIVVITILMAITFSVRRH
Chain of Charged multivesicular body protein 3 (Q9Y3E7 whole entry): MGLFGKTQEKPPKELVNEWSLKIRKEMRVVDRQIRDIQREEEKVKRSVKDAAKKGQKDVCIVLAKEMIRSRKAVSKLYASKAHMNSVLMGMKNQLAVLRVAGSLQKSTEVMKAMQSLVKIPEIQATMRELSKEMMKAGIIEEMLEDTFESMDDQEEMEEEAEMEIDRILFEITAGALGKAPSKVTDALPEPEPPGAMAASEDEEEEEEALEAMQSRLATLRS
Chain of Methyl-CpG-binding domain protein 2 (Q9UBB5 whole entry, the tested form may be a part): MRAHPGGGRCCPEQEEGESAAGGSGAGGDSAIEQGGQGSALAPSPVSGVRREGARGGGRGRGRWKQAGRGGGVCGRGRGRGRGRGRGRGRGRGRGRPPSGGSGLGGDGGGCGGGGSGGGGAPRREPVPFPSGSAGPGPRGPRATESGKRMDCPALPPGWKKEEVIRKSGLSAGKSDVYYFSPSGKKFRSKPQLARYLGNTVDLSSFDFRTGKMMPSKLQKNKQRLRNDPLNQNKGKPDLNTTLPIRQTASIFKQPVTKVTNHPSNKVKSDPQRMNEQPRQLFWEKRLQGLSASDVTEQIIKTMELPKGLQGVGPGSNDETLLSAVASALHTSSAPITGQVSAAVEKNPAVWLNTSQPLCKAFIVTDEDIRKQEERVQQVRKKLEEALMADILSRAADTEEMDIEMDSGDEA
Chain of Proteasome subunit beta type-7 (Q99436 whole entry): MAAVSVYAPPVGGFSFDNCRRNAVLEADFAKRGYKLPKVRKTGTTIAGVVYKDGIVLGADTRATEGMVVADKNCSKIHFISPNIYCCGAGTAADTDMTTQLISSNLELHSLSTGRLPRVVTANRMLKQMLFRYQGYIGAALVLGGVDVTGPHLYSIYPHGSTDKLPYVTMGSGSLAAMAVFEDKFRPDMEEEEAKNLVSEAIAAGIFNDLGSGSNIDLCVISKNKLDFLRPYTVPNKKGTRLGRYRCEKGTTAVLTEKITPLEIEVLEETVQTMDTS
Chain of Melanoma inhibitory activity protein 2 (Q96PC5 whole entry): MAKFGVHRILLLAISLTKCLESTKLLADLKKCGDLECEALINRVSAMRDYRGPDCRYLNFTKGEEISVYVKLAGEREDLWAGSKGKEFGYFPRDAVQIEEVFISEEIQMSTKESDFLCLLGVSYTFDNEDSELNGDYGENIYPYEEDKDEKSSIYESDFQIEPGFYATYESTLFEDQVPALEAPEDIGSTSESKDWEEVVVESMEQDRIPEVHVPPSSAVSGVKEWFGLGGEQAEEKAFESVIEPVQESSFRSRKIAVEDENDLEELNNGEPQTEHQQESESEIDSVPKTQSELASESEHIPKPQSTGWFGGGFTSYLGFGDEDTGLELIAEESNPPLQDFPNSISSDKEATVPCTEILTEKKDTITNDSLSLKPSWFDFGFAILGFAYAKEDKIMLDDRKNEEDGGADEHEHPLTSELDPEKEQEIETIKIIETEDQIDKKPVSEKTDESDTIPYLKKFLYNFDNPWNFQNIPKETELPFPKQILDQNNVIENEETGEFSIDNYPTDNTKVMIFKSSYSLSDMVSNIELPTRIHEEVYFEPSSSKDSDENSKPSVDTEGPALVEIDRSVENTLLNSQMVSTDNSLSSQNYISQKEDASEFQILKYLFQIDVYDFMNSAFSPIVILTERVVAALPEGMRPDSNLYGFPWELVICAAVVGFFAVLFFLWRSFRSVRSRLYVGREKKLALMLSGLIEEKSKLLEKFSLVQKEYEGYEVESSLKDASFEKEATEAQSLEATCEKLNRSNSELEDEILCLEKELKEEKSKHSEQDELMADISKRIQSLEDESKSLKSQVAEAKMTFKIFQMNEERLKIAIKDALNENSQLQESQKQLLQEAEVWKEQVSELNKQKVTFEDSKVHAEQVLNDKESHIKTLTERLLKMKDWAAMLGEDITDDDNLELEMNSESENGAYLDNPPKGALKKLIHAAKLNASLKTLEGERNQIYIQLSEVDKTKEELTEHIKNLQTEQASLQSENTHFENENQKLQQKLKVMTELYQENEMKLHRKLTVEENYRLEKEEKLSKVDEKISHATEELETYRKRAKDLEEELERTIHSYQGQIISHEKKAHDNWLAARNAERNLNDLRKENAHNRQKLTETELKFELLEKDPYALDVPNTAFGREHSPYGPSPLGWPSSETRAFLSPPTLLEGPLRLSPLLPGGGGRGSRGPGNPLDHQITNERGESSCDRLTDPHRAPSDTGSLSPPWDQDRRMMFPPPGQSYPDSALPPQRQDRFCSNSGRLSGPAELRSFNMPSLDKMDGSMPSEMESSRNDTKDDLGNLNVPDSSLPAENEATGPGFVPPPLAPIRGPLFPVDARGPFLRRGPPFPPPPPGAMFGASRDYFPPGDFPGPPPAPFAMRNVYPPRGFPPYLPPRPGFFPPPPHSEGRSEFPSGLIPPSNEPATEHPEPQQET
Chain of Charged multivesicular body protein 1a (Q9HD42 whole entry): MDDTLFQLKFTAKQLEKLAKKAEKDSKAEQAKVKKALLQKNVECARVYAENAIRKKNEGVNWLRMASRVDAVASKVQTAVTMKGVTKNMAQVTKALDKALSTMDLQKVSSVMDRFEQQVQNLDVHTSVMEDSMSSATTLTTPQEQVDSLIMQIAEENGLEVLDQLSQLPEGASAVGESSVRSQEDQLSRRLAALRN
Chain of Transcriptional repressor p66-beta (Q8WXI9 whole entry): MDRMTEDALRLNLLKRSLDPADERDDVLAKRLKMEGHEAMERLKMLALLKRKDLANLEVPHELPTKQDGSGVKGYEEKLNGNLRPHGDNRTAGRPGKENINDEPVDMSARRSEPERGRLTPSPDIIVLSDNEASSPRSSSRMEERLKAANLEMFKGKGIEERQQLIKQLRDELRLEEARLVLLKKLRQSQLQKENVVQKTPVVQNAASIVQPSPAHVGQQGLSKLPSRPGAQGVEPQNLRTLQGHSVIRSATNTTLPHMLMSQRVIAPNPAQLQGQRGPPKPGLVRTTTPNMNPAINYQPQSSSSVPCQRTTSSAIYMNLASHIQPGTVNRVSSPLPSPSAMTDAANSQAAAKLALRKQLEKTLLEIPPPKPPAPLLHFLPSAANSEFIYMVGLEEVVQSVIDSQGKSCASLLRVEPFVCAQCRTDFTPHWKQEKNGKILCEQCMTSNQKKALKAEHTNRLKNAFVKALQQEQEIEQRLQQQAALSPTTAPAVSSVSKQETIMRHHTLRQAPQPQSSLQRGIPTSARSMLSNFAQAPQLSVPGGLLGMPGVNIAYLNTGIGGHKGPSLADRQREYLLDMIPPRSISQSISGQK
Chain of 14-3-3 protein epsilon (P62258 whole entry): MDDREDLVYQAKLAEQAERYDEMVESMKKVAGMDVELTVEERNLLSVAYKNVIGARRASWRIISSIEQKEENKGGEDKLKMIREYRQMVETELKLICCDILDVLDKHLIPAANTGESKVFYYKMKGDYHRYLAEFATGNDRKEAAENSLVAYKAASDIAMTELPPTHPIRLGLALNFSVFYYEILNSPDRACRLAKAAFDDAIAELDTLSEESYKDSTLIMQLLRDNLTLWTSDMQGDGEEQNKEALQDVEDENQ
Chain of Putative heat shock protein HSP 90-alpha A4 (Q58FG1 whole entry): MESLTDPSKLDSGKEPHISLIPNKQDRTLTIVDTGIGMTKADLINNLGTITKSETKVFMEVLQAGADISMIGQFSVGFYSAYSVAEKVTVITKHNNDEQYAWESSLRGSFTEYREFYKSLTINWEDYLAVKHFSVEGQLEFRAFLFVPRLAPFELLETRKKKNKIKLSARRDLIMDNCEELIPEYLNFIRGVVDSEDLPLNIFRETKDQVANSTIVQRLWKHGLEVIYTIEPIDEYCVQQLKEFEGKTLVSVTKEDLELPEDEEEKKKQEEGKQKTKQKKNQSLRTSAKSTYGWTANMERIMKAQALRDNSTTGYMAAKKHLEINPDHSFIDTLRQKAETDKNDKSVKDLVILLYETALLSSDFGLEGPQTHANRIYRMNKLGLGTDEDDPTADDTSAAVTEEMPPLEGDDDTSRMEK
Chain of Calcineurin B homologous protein 1 (Q99653 whole entry): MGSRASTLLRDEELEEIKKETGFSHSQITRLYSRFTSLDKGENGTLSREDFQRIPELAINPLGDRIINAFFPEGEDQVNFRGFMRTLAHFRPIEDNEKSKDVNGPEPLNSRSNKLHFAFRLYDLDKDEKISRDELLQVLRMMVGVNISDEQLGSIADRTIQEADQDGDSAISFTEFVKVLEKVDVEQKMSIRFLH

Q: How did the “listed as a hit” value [1] turn out when ADP/ATP translocase 3, P12236 was run?
A: yes

Q: With Collagen alpha-5(IV) chain, P29400 as the substance, how does the “listed as a hit” value [2] read?
A: yes

Q: Prohibitin 1, P35232 was tested. Which “listed as a hit” value [3] did it give?
A: yes

Q: For “Protein-L-isoaspartate(D-aspartate) O-methyltransferase, P22061”, which “listed as a hit” value [4] is on record?
A: yes

Q: How did the “listed as a hit” value [5] turn out when Keratin, type II cytoskeletal 1, P04264 was run?
A: yes

Q: How did the “listed as a hit” value [6] turn out when “Biogenesis of lysosome-related organelles complex 1 subunit 1, P78537” was run?
A: yes

Q: “B-cell receptor-associated protein 31, P51572” was tested. Which “listed as a hit” value [7] did it give?
A: yes

Q: Which “listed as a hit” value [8] does the source give for Syntaxin-7, O15400 here?
A: yes

Q: And the “listed as a hit” value [9]?
A: yes

Q: Which “listed as a hit” value [10] does the source give for “Metastasis-associated protein MTA1, Q13330” here?
A: yes

Q: What about the “listed as a hit” value [11] of the same substance?
A: yes

Q: And the “listed as a hit” value [12]?
A: yes

Q: And the “listed as a hit” value [13]?
A: yes

Q: What about the “listed as a hit” value [14] of the same substance?
A: yes

Q: What about the “listed as a hit” value [15] of the same substance?
A: yes

Q: And the “listed as a hit” value [16]?
A: yes

Q: Histone-binding protein RBBP7, Q16576 was tested. Which “listed as a hit” value [17] did it give?
A: yes

Q: For “Transcriptional repressor p66-beta, Q8WXI9”, which “listed as a hit” value [18] is on record?
A: yes

Q: “Guanine nucleotide-binding protein G(i) subunit alpha-2, P04899” was tested. Which “listed as a hit” value [19] did it give?
A: yes

Q: Which “listed as a hit” value [20] does the source give for Heat shock 70 kDa protein 6, P17066 here?
A: yes

Q: For Tubulin beta-4B chain, P68371, which “listed as a hit” value [21] is on record?
A: yes

Q: With AP-2 complex subunit alpha-1, O95782 as the substance, how does the “listed as a hit” value [22] read?
A: yes

Q: For Proteasome subunit alpha type-7, O14818, which “listed as a hit” value [23] is on record?
A: yes

Q: With Proteasome subunit beta type-1, P20618 as the substance, how does the “listed as a hit” value [24] read?
A: yes

Q: For Proteasome subunit alpha type-6, P60900, which “listed as a hit” value [25] is on record?
A: yes

Q: How did the “listed as a hit” value [25] turn out when Proteasome subunit beta type-3, P49720 was run?
A: yes

Q: For Calnexin, P27824, which “listed as a hit” value [26] is on record?
A: yes

Q: For “Paired amphipathic helix protein Sin3b, O75182”, which “listed as a hit” value [16] is on record?
A: yes

Q: 14-3-3 protein gamma, P61981 was tested. Which “listed as a hit” value [27] did it give?
A: yes

Q: How did the “listed as a hit” value [28] turn out when “Glycerol-3-phosphate acyltransferase 4, Q86UL3” was run?
A: yes

Q: “Charged multivesicular body protein 1b, Q7LBR1” was tested. Which “listed as a hit” value [29] did it give?
A: yes

Q: And the “listed as a hit” value [30]?
A: yes

Q: Which “listed as a hit” value [29] does the source give for “Charged multivesicular body protein 2a, O43633” here?
A: yes

Q: What about the “listed as a hit” value [31] of the same substance?
A: yes

Q: And the “listed as a hit” value [30]?
A: yes

Q: And the “listed as a hit” value [8]?
A: yes

Q: With “Programmed cell death 6-interacting protein, Q8WUM4” as the substance, how does the “listed as a hit” value [32] read?
A: yes

Q: How did the “listed as a hit” value [33] turn out when Peroxiredoxin-4, Q13162 was run?
A: yes

Q: Integrin alpha-V, P06756 was tested. Which “listed as a hit” value [34] did it give?
A: yes

Q: How did the “listed as a hit” value [35] turn out when Laminin subunit beta-1, P07942 was run?
A: yes

Q: With Splicing factor 3A subunit 2, Q15428 as the substance, how does the “listed as a hit” value [36] read?
A: yes

Q: How did the “listed as a hit” value [37] turn out when “U2 small nuclear ribonucleoprotein A', P09661” was run?
A: yes

Q: Which “listed as a hit” value [38] does the source give for Splicing factor 3B subunit 3, Q15393 here?
A: yes

Q: With “U2 snRNP-associated SURP motif-containing protein, O15042” as the substance, how does the “listed as a hit” value [39] read?
A: yes

Q: For “Vesicle transport through interaction with t-SNAREs homolog 1B, Q9UEU0”, which “listed as a hit” value [40] is on record?
A: yes

Q: With “U2 small nuclear ribonucleoprotein B'', P08579” as the substance, how does the “listed as a hit” value [41] read?
A: yes

Q: “Vacuolar protein sorting-associated protein 33A, Q96AX1” was tested. Which “listed as a hit” value [42] did it give?
A: yes

Q: Which results are given for Syntaxin-16, O14662?
A: listed as a hit [43]: yes; listed as a hit [44]: yes

Q: For “Alpha-soluble NSF attachment protein, P54920”, which “listed as a hit” value [44] is on record?
A: yes

Q: For “U3 small nucleolar RNA-interacting protein 2, O43818”, which “listed as a hit” value [45] is on record?
A: yes

Q: For “Metastasis-associated protein MTA2, O94776”, which “listed as a hit” value [11] is on record?
A: yes

Q: And the “listed as a hit” value [46]?
A: yes

Q: For “Coiled-coil domain-containing protein 7, Q96M83”, which “listed as a hit” value [47] is on record?
A: yes

Q: How did the “listed as a hit” value [48] turn out when Polyadenylate-binding protein 4, Q13310 was run?
A: yes

Q: How did the “listed as a hit” value [49] turn out when Protein ZBED11, P0CF97 was run?
A: yes

Q: How did the “listed as a hit” value [50] turn out when Proteasome subunit beta type-5, P28074 was run?
A: yes

Q: Which “listed as a hit” value [51] does the source give for Elongation factor 1-beta, P24534 here?
A: yes

Q: Which “listed as a hit” value [52] does the source give for “Putative heat shock protein HSP 90-beta 2, Q58FF8” here?
A: yes

Q: Which “listed as a hit” value [53] does the source give for RNA-binding Raly-like protein, Q86SE5 here?
A: yes

Q: With Protein disulfide-isomerase, P07237 as the substance, how does the “listed as a hit” value [54] read?
A: yes

Q: Serine palmitoyltransferase 1, O15269 was tested. Which “listed as a hit” value [55] did it give?
A: yes

Q: With “MAP/microtubule affinity-regulating kinase 3, P27448” as the substance, how does the “listed as a hit” value [56] read?
A: yes

Q: For “Microtubule-associated protein 1B, P46821”, which “listed as a hit” value [57] is on record?
A: yes

Q: Titin, Q8WZ42 was tested. Which “listed as a hit” value [58] did it give?
A: yes

Q: Homeobox protein Hox-B3, P14651 was tested. Which “listed as a hit” value [59] did it give?
A: yes

Q: With Flotillin-2, Q14254 as the substance, how does the “listed as a hit” value [60] read?
A: yes

Q: Which “listed as a hit” value [61] does the source give for THO complex subunit 5, Q13769 here?
A: yes

Q: “Interferon-inducible double-stranded RNA-dependent protein kinase activator A, O75569” was tested. Which “listed as a hit” value [14] did it give?
A: yes

Q: Which “listed as a hit” value [62] does the source give for “Rho-related GTP-binding protein RhoC, P08134” here?
A: yes

Q: How did the “listed as a hit” value [63] turn out when Frizzled-9, O00144 was run?
A: yes
